# The supplement of paper PMC12282887
# ± gives the standard deviation of the averaged measurements.
# What was measured:
# Assay in all cases: promoter activity interaction Z-score (Lux/OD deviation from empty-vector control); higher = stronger promoter induction by the compound
# [1] = system: E. coli BW25113 acrABp lux reporter
# Summary of the method: (§1)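 E. coli BW25113 luxCDABE reporter strains grew at 37°C in 40 µl LB Lennox in 384-well plates, with OD600 and luminescence read every 30 min for 12 h. After integration over 0–8 h for wild type or 1–9 h for deletion strains, wells under 10% of the median growth value were removed. Each score is the Z-transformed residual of growth-normalised luminescence fitted against a control.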
# [2] = system: E. coli BW25113 marRABp lux reporter
# Summary of the method: as §1
# [3] = system: E. coli BW25113 micFp lux reporter
# Summary of the method: as §1
# [4] = system: E. coli BW25113 ompFp lux reporter
# Summary of the method: as §1
# [5] = system: E. coli BW25113 robp lux reporter
# Summary of the method: as §1
# [6] = system: E. coli BW25113 soxSp lux reporter
# Summary of the method: as §1
# [7] = system: E. coli BW25113 tolCp lux reporter; details: 0.12 µg/ml; genetic background: wild type
# Summary of the method: as §1
# [8] = 0.12 µg/ml, genetic background: wild type
# [9] = 0.12 µg/ml, genetic background: ΔmarA
# [10] = 0.12 µg/ml, genetic background: Δrob
# [11] = 0.12 µg/ml, genetic background: ΔsoxS
# [12] = 0.24 µg/ml, genetic background: wild type
# [13] = 0.24 µg/ml, genetic background: ΔmarA
# [14] = 0.24 µg/ml, genetic background: Δrob
# [15] = 0.24 µg/ml, genetic background: ΔsoxS
# [16] = 0.48 µg/ml, genetic background: wild type
# [17] = 0.48 µg/ml, genetic background: ΔmarA
# [18] = 0.48 µg/ml, genetic background: Δrob
# [19] = 0.48 µg/ml, genetic background: ΔsoxS
# [20] = 1 µg/ml, genetic background: wild type
# [21] = 1 µg/ml, genetic background: ΔmarA
# [22] = 1 µg/ml, genetic background: ΔsoxS
compound,measurement,setting,value
O=C(N[C@H](CO)[C@H](O)c1ccc([N+](=O)[O-])cc1)C(Cl)Cl [Chloramphenicol],promoter activity interaction Z-score,[1]; [8],0.22 ± 0.098
same,promoter activity interaction Z-score,[1]; [9],-0.0897 ± 1
same,promoter activity interaction Z-score,[1]; [10],0.368 ± 0.066
same,promoter activity interaction Z-score,[1]; [11],0.272 ± 0.11
same,promoter activity interaction Z-score,[1]; [12],0.636 ± 0.41
same,promoter activity interaction Z-score,[1]; [13],-0.23 ± 0.65
same,promoter activity interaction Z-score,[1]; [14],0.312 ± 0.071
same,promoter activity interaction Z-score,[1]; [15],0.433 ± 0.24
same,promoter activity interaction Z-score,[1]; [16],1.1 ± 0.056
same,promoter activity interaction Z-score,[1]; [17],-0.541 ± 0.59
same,promoter activity interaction Z-score,[1]; [18],0.7917 ± 0.0062
same,promoter activity interaction Z-score,[1]; [19],1.11 ± 0.52
same,promoter activity interaction Z-score,[1]; [20],1.46 ± 0.021
same,promoter activity interaction Z-score,[1]; [21],-1.09 ± 0.82
same,promoter activity interaction Z-score,[1]; [22],0.0905
same,promoter activity interaction Z-score,[2]; [8],0.131 ± 0.36
same,promoter activity interaction Z-score,[2]; [9],0.172 ± 0.061
same,promoter activity interaction Z-score,[2]; [10],0.31 ± 0.053
same,promoter activity interaction Z-score,[2]; [11],0.215 ± 0.0078
same,promoter activity interaction Z-score,[2]; [12],0.735 ± 0.19
same,promoter activity interaction Z-score,[2]; [13],0.695 ± 0.4
same,promoter activity interaction Z-score,[2]; [14],0.342 ± 0.21
same,promoter activity interaction Z-score,[2]; [15],0.497 ± 0.14
same,promoter activity interaction Z-score,[2]; [16],1.43 ± 0.31
same,promoter activity interaction Z-score,[2]; [17],1.26 ± 0.45
same,promoter activity interaction Z-score,[2]; [18],0.873 ± 0.55
same,promoter activity interaction Z-score,[2]; [19],1.19 ± 0.34
same,promoter activity interaction Z-score,[2]; [20],0.553 ± 0.19
same,promoter activity interaction Z-score,[2]; [21],-0.609 ± 0.26
same,promoter activity interaction Z-score,[2]; [22],1.31 ± 0.5
same,promoter activity interaction Z-score,[3]; [8],-0.122 ± 0.054
same,promoter activity interaction Z-score,[3]; [9],-0.0498 ± 0.071
same,promoter activity interaction Z-score,[3]; [10],-0.238 ± 0.013
same,promoter activity interaction Z-score,[3]; [11],0.0558 ± 0.064
same,promoter activity interaction Z-score,[3]; [12],0.0837 ± 0.14
same,promoter activity interaction Z-score,[3]; [13],-0.057 ± 0.033
same,promoter activity interaction Z-score,[3]; [14],-0.128 ± 0.036
same,promoter activity interaction Z-score,[3]; [15],-0.0814 ± 0.0056
same,promoter activity interaction Z-score,[3]; [16],-0.548 ± 0.11
same,promoter activity interaction Z-score,[3]; [17],-0.166 ± 0.013
same,promoter activity interaction Z-score,[3]; [18],0.103 ± 0.18
same,promoter activity interaction Z-score,[3]; [19],0.183 ± 0.15
same,promoter activity interaction Z-score,[3]; [20],-1.17 ± 0.016
same,promoter activity interaction Z-score,[3]; [21],-0.119 ± 0.29
same,promoter activity interaction Z-score,[3]; [22],-0.534
same,promoter activity interaction Z-score,[4]; [8],0.809 ± 0.57
same,promoter activity interaction Z-score,[4]; [9],0.473 ± 0.32
same,promoter activity interaction Z-score,[4]; [10],0.576 ± 0.47
same,promoter activity interaction Z-score,[4]; [11],1.1 ± 0.088
same,promoter activity interaction Z-score,[4]; [12],1.81 ± 0.86
same,promoter activity interaction Z-score,[4]; [13],1.78 ± 0.49
same,promoter activity interaction Z-score,[4]; [14],1.2 ± 0.46
same,promoter activity interaction Z-score,[4]; [15],1.55 ± 0.91
same,promoter activity interaction Z-score,[4]; [16],0.1844 ± 0.0012
same,promoter activity interaction Z-score,[4]; [17],1.34 ± 0.83
same,promoter activity interaction Z-score,[4]; [18],0.797 ± 0.094
same,promoter activity interaction Z-score,[4]; [19],1.6 ± 0.38
same,promoter activity interaction Z-score,[4]; [20],-1.42 ± 0.36
same,promoter activity interaction Z-score,[4]; [21],-1.37 ± 0.11
same,promoter activity interaction Z-score,[4]; [22],-0.525
same,promoter activity interaction Z-score,[5]; [8],-0.00573 ± 0.3
same,promoter activity interaction Z-score,[5]; [9],-0.626 ± 0.41
same,promoter activity interaction Z-score,[5]; [10],-0.328 ± 0.36
same,promoter activity interaction Z-score,[5]; [11],0.732 ± 0.14
same,promoter activity interaction Z-score,[5]; [12],-0.692 ± 0.34
same,promoter activity interaction Z-score,[5]; [13],-0.0133 ± 0.15
same,promoter activity interaction Z-score,[5]; [14],-0.61 ± 0.2
same,promoter activity interaction Z-score,[5]; [15],-0.218 ± 0.31
same,promoter activity interaction Z-score,[5]; [16],-1.41 ± 0.4
same,promoter activity interaction Z-score,[5]; [17],-0.957 ± 0.41
same,promoter activity interaction Z-score,[5]; [18],-1.44 ± 0.12
same,promoter activity interaction Z-score,[5]; [19],-1.17 ± 0.88
same,promoter activity interaction Z-score,[5]; [20],-2.19 ± 0.21
same,promoter activity interaction Z-score,[5]; [21],-1.15 ± 0.94
same,promoter activity interaction Z-score,[6]; [8],-0.0492 ± 0.039
same,promoter activity interaction Z-score,[6]; [9],0.159 ± 0.13
same,promoter activity interaction Z-score,[6]; [10],0.217 ± 0.045
same,promoter activity interaction Z-score,[6]; [11],0.238 ± 0.14
same,promoter activity interaction Z-score,[6]; [12],0.299 ± 0.018
same,promoter activity interaction Z-score,[6]; [13],0.529 ± 0.11
same,promoter activity interaction Z-score,[6]; [14],0.189 ± 0.096
same,promoter activity interaction Z-score,[6]; [15],0.422 ± 0.29
same,promoter activity interaction Z-score,[6]; [16],0.645 ± 0.3
same,promoter activity interaction Z-score,[6]; [17],0.914 ± 0.026
same,promoter activity interaction Z-score,[6]; [18],0.721 ± 0.017
same,promoter activity interaction Z-score,[6]; [19],1.45 ± 1.5
same,promoter activity interaction Z-score,[6]; [20],1.67 ± 0.091
same,promoter activity interaction Z-score,[6]; [21],2.38 ± 0.034
same,promoter activity interaction Z-score,[6]; [22],1.71 ± 1.7
same,promoter activity interaction Z-score,[7],0.142 ± 1.1
